High-throughput results (PubChem)
Sampled rows, rich in hits. Any-hit rate of the full collection: about 15%.
ALOX12 inh: ALOX12 (human) lipoxygenase inhibition. 1.1% of 580,000 active. Potency, µM (series often up to 108 µM), hits mostly inhibitors. AID 1671190. P18054. purified 12hLO, xylenol orange hydroperoxide absorbance
Target sequence (P18054 whole entry, looked up): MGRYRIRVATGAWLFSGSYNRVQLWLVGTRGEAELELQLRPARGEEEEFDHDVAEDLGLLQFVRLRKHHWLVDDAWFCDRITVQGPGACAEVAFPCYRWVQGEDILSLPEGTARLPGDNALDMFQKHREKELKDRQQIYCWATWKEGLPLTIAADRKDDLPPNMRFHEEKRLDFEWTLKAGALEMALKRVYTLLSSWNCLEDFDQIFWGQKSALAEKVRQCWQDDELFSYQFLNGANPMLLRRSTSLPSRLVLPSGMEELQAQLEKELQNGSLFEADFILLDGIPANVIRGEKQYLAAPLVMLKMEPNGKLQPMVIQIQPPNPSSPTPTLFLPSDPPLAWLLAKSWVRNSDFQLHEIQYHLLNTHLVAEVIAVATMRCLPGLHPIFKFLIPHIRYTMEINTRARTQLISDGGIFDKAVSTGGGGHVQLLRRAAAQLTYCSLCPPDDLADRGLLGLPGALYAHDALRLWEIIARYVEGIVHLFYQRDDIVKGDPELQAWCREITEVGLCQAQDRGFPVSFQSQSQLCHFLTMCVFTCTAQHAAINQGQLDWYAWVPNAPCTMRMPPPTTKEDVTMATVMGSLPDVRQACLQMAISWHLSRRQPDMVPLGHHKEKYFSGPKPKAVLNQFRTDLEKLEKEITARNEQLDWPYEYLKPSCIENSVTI
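Purified human 12hLO at 150 nM in 25 mM Hepes, 0.01% Triton X-100, pH 7.0, preincubated 15 min at room temperature with compound. Reaction started with 40 uM arachidonic acid, 30 min at room temperature. Hydroperoxide measured by Fe-xylenol orange, 573/405 nm absorbance ratio.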
TDP1 cell CPT: growth inhibition of DT40 Tdp1-/-;hTDP1 cells with camptothecin (screen for TDP1 inhibitors); chicken DT40 Tdp1-/-;hTDP1 cells + 20 nM CPT, ATP luminescence, 48 h; Potency, µM (titrated, usually from 46.2 µM), actives largely listed as inhibitors; 12% of 420,000 active; AID 686979; note: nearly all actives have a fitted effect of over 55% in size
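Chicken DT40 Tdp1-/- cells complemented with human TDP1, 400 cells/well, exposed to compounds plus 20 nM camptothecin for at least 48 h at 37 C; viability read as ATP content by CellTiter-Glo luminescence.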
RORgamma inh: inhibitors of mouse ROR gamma transcriptional activity; 5.4% of 310,000 active; Drosophila S2 Gal4-RORgamma UAS-luciferase reporter, 20 h; Potency, µM (series often up to 53.6 µM), hits mostly inhibitors; AID 2551; P51450; note: nearly all actives have a fitted effect of over 60% in size
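Drosophila Schneider cells stably carrying a metallothionein-driven Gal4 DBD–ROR gamma fusion and a UAS-Photinus luciferase reporter were exposed to compound for 1 hr, then induced with copper sulfate (700 uM final) for 20 hr at ambient temperature before luminescence reading.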
DT40 TDP1 no CPT: qHTS for Inhibitors of human tyrosyl-DNA phosphodiesterase 1 (TDP1): qHTS in cells in absence of CPT | DT40 Tdp1-/- hTDP1 cells, no CPT, ATP luminescence, 48 h | Potency, µM (highest dose often 46.2 µM), most hits filed as inhibitors | 15% of 420,000 active | AID 686978, 2013; note: nearly all actives have a fitted effect of over 55% in size
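Stably hTDP1-transfected Tdp1-null chicken DT40 cells were treated with library compounds minus camptothecin and grown for at least 48 hr at 37 °C, after which cellular ATP was quantified by luminescence.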
ELG1 DNA repair: blocks ELG1-dependent DNA repair in HEK293T cells. Potency, µM (doses to about 46.1 µM), actives largely listed as inhibitors. 2.3% of 330,000 active. HEK293T ELG1-luciferase reporter, luminescence, 16 h; DNA damage induced by 5-fluorouridine; note: nearly all actives have a fitted effect of over 55% in size
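Quantitative HTS, concentration-response format. 2,000 cells/well co-treated with 5-fluorouridine and compound, 16 hr in 5% CO2 at 37 °C; ONE-Glo luminescence read after 30 min.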
VP16 counter: counter-screen for ROR gamma inhibitors: Gal4-VP16 reporter; Drosophila S2 Gal4-VP16 UAS-luciferase, luminescence, 20 h; Potency, µM (highest dose often 53.6 µM), usual class: inhibitors; 3.5% of 310,000 active; AID 2546;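 note: Gal4-VP16 expression switched on by copper sulfate through the metallothionein promoter; nearly all actives have a fitted effect of over 50% in size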
Numbers stand for hits; ! = not active in a repeat; [ ] = another dose, or the depositor's remark. Calls come from the whole dose curve; as a rule, active = well fitted curve in the direction sought with a large enough effect; inconclusive = small, poorly fitted or top-dose-only effect, or another doubt; inactive = no such curve, though single readings can be large; an effect the other way counts as inactive or inconclusive.

Results for COc1ccc(NC(=O)CN2CCC(C)CC2)c([N+](=O)[O-])c1 ?
ALOX12 inh: inactive; TDP1 cell CPT: 8.2µM; RORgamma inh: inactive; DT40 TDP1 no CPT: 8.2µM; ELG1 DNA repair: inactive; VP16 counter: inactive

Results for Cc1oc2cc(OCC(=O)OC(C)C)ccc2c(=O)c1-c1ccc(Cl)cc1 ?
ALOX12 inh: inactive

Results for NC(=O)CSc1nc2ccccc2c(=O)n1Cc1ccco1 ?
ALOX12 inh: inactive; TDP1 cell CPT: inactive; RORgamma inh: inactive; DT40 TDP1 no CPT: inactive; ELG1 DNA repair: inactive; VP16 counter: inactive

Results for Cc1cc(-c2cc(-c3ccc(Cl)cc3)nc(N)c2C#N)co1 ?
ALOX12 inh: inconclusive; TDP1 cell CPT: 8.2µM; RORgamma inh: inactive; DT40 TDP1 no CPT: 20.6µM; ELG1 DNA repair: inactive; VP16 counter: inactive

What do the screens show for `Clc1cccc(C[n+]2cc(-c3ccccc3)n3c2CCC3)c1`?
ALOX12 inh: inactive; TDP1 cell CPT: 2.9µM; RORgamma inh: inactive; DT40 TDP1 no CPT: 2.6µM; ELG1 DNA repair: inactive; VP16 counter: inactive

How did CCOC(=O)c1[nH]cnc1C(=O)Nc1ccc(Cl)cc1 do in these assays?
ALOX12 inh: inactive; TDP1 cell CPT: inactive; RORgamma inh: inconclusive; DT40 TDP1 no CPT: inactive; ELG1 DNA repair: inactive; VP16 counter: inactive

How did COC(=O)c1c(-c2cccs2)csc1NC(=O)c1cccc(Cl)c1 do in these assays?
ALOX12 inh: inactive; TDP1 cell CPT: inconclusive; DT40 TDP1 no CPT: inactive

Results for COC[C@@H]1CN(C(=O)c2occc2C)C[C@H]1c1ccncc1 ?
ALOX12 inh: inactive

How did CN(C[C@@H](Cc1cccc2ccccc12)N(C[C@H](Cc1ccccc1)N(CCc1ccccc1)N=O)N=O)N=O do in these assays?
ALOX12 inh: inactive; TDP1 cell CPT: inconclusive; RORgamma inh: inactive; DT40 TDP1 no CPT: inactive; ELG1 DNA repair: inactive; VP16 counter: inactive

How did CCN(CC)C(=O)[C@H]1C[C@H](CC(=O)NCCCn2ccnc2)C(=O)N2CCc3c([nH]c4ccc(Cl)cc34)[C@]12C do in these assays?
ALOX12 inh: inactive; TDP1 cell CPT: inconclusive; DT40 TDP1 no CPT: inconclusive; ELG1 DNA repair: inactive

What do the screens show for `Cc1ccc2cc(CCNC(=O)c3ccc(C)c([N+](=O)[O-])c3)c(=O)[nH]c2c1`?
ALOX12 inh: inconclusive; TDP1 cell CPT: 20.6µM; RORgamma inh: inconclusive; DT40 TDP1 no CPT: inconclusive; ELG1 DNA repair: inconclusive; VP16 counter: inactive

What do the screens show for `COc1ccc(NC(=O)C2Cc3c(-c4cccc(C(C)=O)c4)ccnc3O2)cc1` (centres undefined)?
ALOX12 inh: inactive; TDP1 cell CPT: 2.31µM; DT40 TDP1 no CPT: 2.91µM

Results for COC(=O)C1N[C@@H]([C@@H](NC(=O)COc2ccccc2)C(=O)NCc2ccccc2)SC1(C)C (some centres undefined) ?
ALOX12 inh: inactive; TDP1 cell CPT: inconclusive; DT40 TDP1 no CPT: 20µM!

What do the screens show for `COc1ccc2c(C)c(CCC(=O)N3CCCCC3)c(=O)oc2c1`?
ALOX12 inh: inactive

How did Clc1ccc(-c2nnc(NC3=NCCCCC3)o2)cc1 do in these assays?
ALOX12 inh: inactive; TDP1 cell CPT: inactive; RORgamma inh: 6.3µM; DT40 TDP1 no CPT: inactive; ELG1 DNA repair: inconclusive; VP16 counter: 8.9µM

Results for CCN1CCN(CCCNC(=O)CN2CC3CC(C2)[C@H]2CCCC(=O)N2C3)CC1 (some centres undefined) ?
ALOX12 inh: inactive

What do the screens show for `COc1ccc(C(=O)/C=C/C(=O)N(Cc2ccc(F)cc2)C(C(=O)NC2CCCCC2)c2ccncc2)c(O)c1` (centres undefined)?
TDP1 cell CPT: inconclusive; RORgamma inh: inactive[10 µM]; DT40 TDP1 no CPT: inconclusive; ELG1 DNA repair: 18.4µM; VP16 counter: inactive

Results for COc1cc(C(=O)NCCOc2cccc3cccnc23)cc(OC)c1OC ?
ALOX12 inh: inactive; TDP1 cell CPT: inactive; RORgamma inh: inactive; DT40 TDP1 no CPT: inactive; ELG1 DNA repair: 8.2µM; VP16 counter: inactive[10 µM]

How did C/C(=N\Nc1nc2ccc(Cl)cc2o1)c1ccccc1 do in these assays?
ALOX12 inh: inactive; TDP1 cell CPT: inactive; RORgamma inh: 2.5µM; DT40 TDP1 no CPT: inconclusive; ELG1 DNA repair: inconclusive; VP16 counter: inconclusive

What do the screens show for `CC(=O)CC(C)(C)S(=O)(=O)c1cccc2c(S(=O)(=O)C(C)(C)CC(C)=O)cccc12`?
ALOX12 inh: inactive

What do the screens show for `COCCNC(=O)C1(C)CCCN(CCC(=O)c2ccc(Br)cc2)C1` (centres undefined)?
ALOX12 inh: inactive; TDP1 cell CPT: 5.8µM; DT40 TDP1 no CPT: 7.3µM

What do the screens show for `O=C(O)C1CCN(C(=O)c2ccccc2Cl)CC1`?
ALOX12 inh: inactive; TDP1 cell CPT: inactive; RORgamma inh: inactive; DT40 TDP1 no CPT: inactive; ELG1 DNA repair: inactive; VP16 counter: inactive

How did CC(C)Oc1ccc(CNC(=O)c2ccc(Cn3c(=O)c4cccn4c4cccnc43)cc2)cc1 do in these assays?
ALOX12 inh: inactive; TDP1 cell CPT: inconclusive; DT40 TDP1 no CPT: 0.46µM

Results for N#Cc1cccc2c1-c1ccccc1/C2=N/NC(N)=S ?
TDP1 cell CPT: inconclusive; RORgamma inh: 4µM; DT40 TDP1 no CPT: 18µM; ELG1 DNA repair: inactive; VP16 counter: 5µM

What do the screens show for `COCCC(=O)N(Cc1ccc2c(c1)OCO2)C(C(=O)NC1CCCCC1)c1ccncc1` (centres undefined)?
ALOX12 inh: inconclusive; TDP1 cell CPT: inactive; RORgamma inh: inactive; DT40 TDP1 no CPT: inconclusive; ELG1 DNA repair: inactive; VP16 counter: inactive

How did CCNC(=O)N[C@H]1C[C@@H](c2nc(-c3ccc(OC(F)(F)F)cc3)no2)N(C)C1 do in these assays?
ALOX12 inh: inactive

Results for O=C(Nc1ccc(-c2nc3ccccc3s2)c(OC(=O)c2ccccc2)c1)c1ccccc1 ?
ALOX12 inh: inactive; TDP1 cell CPT: inactive; RORgamma inh: 1.3µM; DT40 TDP1 no CPT: inactive; ELG1 DNA repair: inconclusive; VP16 counter: inactive

How did Cc1nc2ccccc2n1/N=C/c1ccc([N+](=O)[O-])o1 do in these assays?
ALOX12 inh: inactive; TDP1 cell CPT: 1.8µM; DT40 TDP1 no CPT: 2.9µM

Results for COCCn1ncc(N2CCCC(CC(=O)N(C)CCc3ccccn3)C2)cc1=O (centres undefined) ?
ALOX12 inh: inactive

What do the screens show for `COc1ccc(O)c(C(=O)c2coc(=N)c(C(=O)Nc3ccc(SC(F)F)cc3)c2)c1`?
ALOX12 inh: inactive; TDP1 cell CPT: inconclusive; RORgamma inh: inactive; DT40 TDP1 no CPT: 18.4µM; ELG1 DNA repair: 16.4µM; VP16 counter: inconclusive

How did COC(=O)c1ccccc1NC(=O)c1cc2c(-c3ccc(OC)c(OC)c3)nn(C)c2s1 do in these assays?
ALOX12 inh: inactive; TDP1 cell CPT: inactive; DT40 TDP1 no CPT: inactive

Results for O=C(CC1C(=O)N(c2ccccc2)C(=O)N1C1CCCCC1)Nc1ccccc1 (centres undefined) ?
ALOX12 inh: inactive; TDP1 cell CPT: inactive; RORgamma inh: inactive; DT40 TDP1 no CPT: inactive; ELG1 DNA repair: inactive; VP16 counter: inactive

What do the screens show for `CCCNC(=O)CCC(=O)Nc1ncc(-c2ccc(C)cc2)n1C`?
ALOX12 inh: inactive; TDP1 cell CPT: inactive; RORgamma inh: 3.55µM; DT40 TDP1 no CPT: inactive; ELG1 DNA repair: inactive; VP16 counter: 5.62µM
